# The list is not random: actives were taken first. Their share in the collection is about 15%.
# RORg inh = inhibitors of mouse ROR gamma transcriptional activity; P51450; Drosophila S2 Gal4-RORgamma UAS-luciferase reporter, 20 h; Potency, µM (series often up to 53.6 µM), for the others: at the highest dose activity change, negative = inhibition, usual class: inhibitors; 310,000 compounds, 5.4% hits; AID 2551; also: nearly all actives have a fitted effect of over 60% in size
#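 Stable Schneider cell line, Gal4 DNA-binding domain fused to ROR gamma, UAS-luciferase. Cmpd 1 hr RT → CuSO4 700 uM final → 20 hr RT → luciferase reagent 10 min → luminescence.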
# TDP1 cell CPT = growth inhibition of DT40 Tdp1-/-;hTDP1 cells with camptothecin (screen for TDP1 inhibitors); 420,000 compounds, 12% hits; chicken DT40 Tdp1-/-;hTDP1 cells + 20 nM CPT, ATP luminescence, 48 h; Potency, µM (series often up to 46.2 µM), without a hit: at the top dose activity change, negative = growth inhibition, usual class: inhibitors; also: nearly all actives have a fitted effect of over 55% in size
#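 Chicken DT40 Tdp1-/- cells stably complemented with human TDP1 were seeded at 400 cells/well in medium containing 20 nM camptothecin, exposed to pin-transferred compounds, and grown at 37 °C for at least 48 hr. Viability was read as ATP luminescence.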
# ELG1 DNA repair = ELG1-dependent DNA repair inhibition | Potency, µM (highest dose often 46.1 µM), inactives show top-dose activity change, negative = inhibition, actives largely listed as inhibitors | 330,000 compounds, 2.3% hits | HEK293T ELG1-luciferase reporter, luminescence, 16 h; DNA damage induced by 5-fluorouridine; also: nearly all actives have a fitted effect of over 55% in size
#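 Overnight (16 hr) co-exposure of 2,000 cells/well to 5-fluorouridine and compound at 37 °C preceded detection. Luciferase was quantified via ONE-Glo luminescence; loss of signal denotes inhibition.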
# VP16 counter = counter-screen for ROR gamma inhibitors: Gal4-VP16 reporter; Drosophila S2 Gal4-VP16 UAS-luciferase, luminescence, 20 h; Potency, µM (top dose mostly 53.6 µM), inactives show at the highest dose activity, negative = inhibition, usual class: inhibitors; 310,000 compounds, 3.5% hits;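 also: Gal4-VP16 expression switched on by copper sulfate through the metallothionein promoter; nearly all actives have a fitted effect of over 50% in size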
# 12-LOX inh = inhibitors of human 12S-lipoxygenase ALOX12. 580,000 compounds, 1.1% hits. purified 12hLO, xylenol orange hydroperoxide absorbance. P18054. Potency, µM (top dose mostly 108 µM), inactives show at the top dose activity change, negative = inhibition, hits mostly inhibitors. AID 1671190
# Target sequence (P18054 whole entry, looked up): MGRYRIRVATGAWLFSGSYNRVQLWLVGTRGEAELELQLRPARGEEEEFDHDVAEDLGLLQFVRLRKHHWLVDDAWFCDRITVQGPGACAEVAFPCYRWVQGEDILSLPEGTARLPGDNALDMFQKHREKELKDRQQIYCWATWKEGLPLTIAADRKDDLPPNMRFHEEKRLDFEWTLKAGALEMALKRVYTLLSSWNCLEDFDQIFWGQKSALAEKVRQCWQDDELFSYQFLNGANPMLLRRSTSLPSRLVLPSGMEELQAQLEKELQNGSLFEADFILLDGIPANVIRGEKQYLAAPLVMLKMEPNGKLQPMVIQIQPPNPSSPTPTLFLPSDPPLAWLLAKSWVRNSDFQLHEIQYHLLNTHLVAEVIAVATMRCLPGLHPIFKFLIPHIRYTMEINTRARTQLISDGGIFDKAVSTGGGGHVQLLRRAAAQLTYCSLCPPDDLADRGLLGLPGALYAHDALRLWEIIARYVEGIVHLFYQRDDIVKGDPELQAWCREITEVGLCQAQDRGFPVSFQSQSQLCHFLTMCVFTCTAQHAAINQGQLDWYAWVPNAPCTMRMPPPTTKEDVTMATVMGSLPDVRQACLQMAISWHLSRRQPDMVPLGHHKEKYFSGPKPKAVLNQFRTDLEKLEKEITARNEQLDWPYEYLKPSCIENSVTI
#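 Purified human 12hLO at 150 nM in 25 mM Hepes, 0.01% Triton X-100, pH 7.0, preincubated 15 min at room temperature with compound. Reaction started with 40 uM arachidonic acid, 30 min at room temperature. Hydroperoxide measured by Fe-xylenol orange, 573/405 nm absorbance ratio.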
# DT40 TDP1 no CPT = qHTS for Inhibitors of human tyrosyl-DNA phosphodiesterase 1 (TDP1): qHTS in cells in absence of CPT; DT40 Tdp1-/- hTDP1 cells, no CPT, ATP luminescence, 48 h; Potency, µM (top dose mostly 46.2 µM), for the others: at the top dose activity change, negative = growth inhibition, hits mostly inhibitors; 420,000 compounds, 15% hits; AID 686978, 2013; also: nearly all actives have a fitted effect of over 55% in size
#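 Chicken DT40 Tdp1-/- cells complemented with human TDP1, screened without camptothecin (DMSO vehicle only), 400 cells/well. Compounds pin-transferred, cells incubated at 37 °C for at least 48 hr. Growth read as ATP-dependent luminescence (CellTiter-Glo, 30 min at RT).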
# Active calls of the source: *; ? = inconclusive; nt = no result given; ! = not active in a repeat; [ ] = another dose, or the depositor's remark. Calls follow the shape of the dose curve; as a rule, active = well fitted curve in the direction sought with a large enough effect; inconclusive = small, poorly fitted or top-dose-only effect, or another doubt; inactive = no such curve, though single readings can be large; an effect the other way counts as inactive or inconclusive. % is scaled to controls: 0 for no effect and ±100 for the full control effect; potency is read from the fitted curve at half-maximal effect.
SMILES,RORg inh,TDP1 cell CPT,ELG1 DNA repair,VP16 counter,12-LOX inh,DT40 TDP1 no CPT
COc1ccc(CC2c3cc(OC)c(OC)cc3CCN2C)cc1OC (stereo unspecified),2.5%,18.4µM*!,-6.5%,1.6%,12.0%,23.1µM*!
COc1ccccc1C(=O)Nc1ccc2nc(SCC(=O)N(C)c3ccccc3)sc2c1,nt,18.4µM*,nt,nt,0.0%,11.6µM*
O=C(c1cccc(Cl)c1)C1CCCN(Cc2cccc3cnccc23)C1 (stereo unspecified),7.08µM*,?,?,-27.8%,2.2%,20.6µM*
O=[N+]([O-])/C=C\c1c[nH]c2ccccc12,nt,nt,nt,nt,32.7%,nt
CC(C)NC(=O)N1Cc2cc(C(=O)NC3CCCCC3)nc(-c3cccc(-c4cccnc4)c3)c2[C@@H]1CCO,nt,11.6µM*,nt,nt,-12.9%,10.3µM*
CCCCC(=O)N/N=C/c1c(O)n(C2CC2)c(=S)[nH]c1=O,-30.2%,-2.6%,11.5%,16.8%,-3.9%,-3.5%
c1ccc(C(O[C@H]2CCCN(CCc3ccc4c(c3)OCO4)C2)c2ccccc2)cc1,nt,?,nt,nt,?,23.7µM*
CN(C)C(=S)SC(=S)N(C)C,6.31µM*,0.841µM*,nt,?,?,0.841µM*
Cc1ncc2c(n1)C[C@@H]1CC[C@H]2N1C(=O)NC(C)C,nt,nt,nt,nt,36.9%,nt
Cc1cc(C)cc(-n2c(/C=C/c3cccc(F)c3)nc3ccccc3c2=O)c1,nt,20.6µM*,nt,nt,5.6%,?
Cc1ccc2c(c1)NP(=S)(Oc1ccccc1)N2 (stereo unspecified),nt,-10.9%,nt,nt,-22.7%,-13.4%
CCN1CCN(S(=O)(=O)c2ccc(Cl)c(C(=O)N(CC)CC(=O)Nc3ccc(OC)cc3)c2)CC1,5.62µM*,-23.1%,-7.5%,-14.2%,?,0.2%
C[C@]12CC[C@H](O)C[C@@H]1CC[C@H]1[C@H]3CCC(=O)[C@@]3(C)CC[C@@H]12,nt,?,nt,nt,-15.1%,18.4µM*
c1ccc(P(c2ccccc2)c2ccccn2)cc1,21.6%,5.17µM*,-7.2%,-1.9%,?,5.17µM*
O=c1[nH]c(=O)n(CCC2=CCCCC2)c(O)c1/C=N/Nc1ccccc1,?,-15.3%,-4.8%,20µM*,-13.3%,-29.9%
COC(=O)C1=C(C)NC(C)=C(C(=O)O[C@H]2CCN(Cc3ccccc3)C2)[C@H]1c1cccc([N+](=O)[O-])c1,nt,?,nt,nt,nt,23.7µM*
COc1ccc(O)c2c(=O)c3c(OC)cc4c(c3oc12)C1C=COC1O4 (stereo unspecified),0.708µM*,1.3µM*,-28.6%,?,28.2%,0.92µM*
CN(C)C(=O)N1CCC2(CC1)NCc1ccccc1-n1ccnc12,nt,nt,nt,nt,38.0%,nt
CCCOc1ccc(C2SCC(=O)Nc3c2c(C)nn3-c2cccc(C)c2)cc1OC (stereo unspecified),nt,16.4µM*,nt,nt,?,20.6µM*
CCC(C)C1NC(=O)C2CCCN2C(=O)C(CC(C)C)OC(=O)CCNC(=O)C(C)N(C)C(=O)C(C(C)C)N(C)C1=O (stereo unspecified),nt,3.26µM*,nt,nt,11.4%,4.11µM*
CC(C)c1ccc(-n2c(O)c(/C=N/NC(=O)c3ccncc3)c(=O)[nH]c2=O)cc1,21.7%,4.1%,?,-0.8%,-5.1%,?
O=C(Nc1ccc2c(c1)OCO2)c1cccn(Cc2cccc([N+](=O)[O-])c2)c1=O,nt,-9.7%,nt,nt,-11.7%,-24.4%
CCCN(CCC)[C@@H]1CCc2c(OC)cccc2[C@@H]1C,-14.9%,?,nt,19.0%,1.5%,15µM*
CCN1CCN(C(=O)COc2ccc3c(=O)c(-c4ccccc4)coc3c2)CC1,nt,nt,nt,nt,2.0%,nt
COC(=O)C1=C(c2cccc(OCc3ccccc3)c2)C[C@@H]2CC[C@H]1N2C(=O)NCc1ccc(F)cc1,nt,?,-26.1%,nt,12.6%,?
SMILES,RORg inh,TDP1 cell CPT,ELG1 DNA repair,VP16 counter,12-LOX inh,DT40 TDP1 no CPT
Cn1cc(C(=O)OCC(=O)NC(=O)NC(C)(C)C)c2ccccc21,nt,nt,nt,nt,9.5%,nt
CC(=O)Nc1ccc(-c2ccc(=O)n3c2[C@@H]2C[C@@H](CN(C(=O)c4ccccc4)C2)C3)cc1,nt,nt,nt,nt,69.1%[176 µM],nt
CCN(CC)C(=O)c1ccc(N2C(=O)CCS2(=O)=O)cc1Cl,nt,nt,nt,nt,-5.8%,nt
CC(Nc1ccc([N+](=O)[O-])c2cnccc12)C12CC3CC(CC(C3)C1)C2 (stereo unspecified),nt,nt,nt,nt,0.9%,nt
COC(=O)C1=C(N)OC(C)=C(C(C)=O)C12C(=O)N(C)c1ccccc12 (stereo unspecified),-28.4%,?,-0.4%,-0.7%,6.9%,20.6µM*
O=C(N/N=C/c1c(O)n(CCc2ccccc2)c(=O)[nH]c1=O)c1ccccc1,14.1µM*,-1.0%,12.6%,-9.1%,260.9%,?
O=c1oc2ccccc2cc1-c1cn2cc(Cc3ccc(F)cc3)sc2n1,nt,5.17µM*,nt,nt,-5.4%,2.06µM*
CCOC(=O)[C@]12Cc3cc(Cl)ccc3[C@H]1N(Cc1ccccc1)C(=O)c1cc(OC)ccc12,nt,4.61µM*,nt,nt,?,5.8µM*
O=C(c1ccco1)c1cn(Cc2ccccc2Cl)c2ccccc12,-25.9%,17.8µM*,8.4%,-5.4%,12.3%,?
COc1cc(/C=C/c2nc3ccccc3c(=O)n2-c2ccccc2O)ccc1O,32.2%,?,?,-11.2%,?,?
COc1cccc(N2CCN(c3c4c(nc5nncn35)CCC4)CC2)c1,nt,23.1µM*,nt,nt,-11.4%,8.2µM*
CNC(=O)c1ccc(N2C(=S)N(c3ccc(C#N)c(C(F)(F)F)c3)C(=O)C23CCC3)cc1F,nt,nt,nt,nt,-2.6%[57.4 µM],nt
Cc1nc(N2CCN(Cc3ccccc3)CC2)nc2c1C(=O)CC(C)C2 (stereo unspecified),32.8%,18.4µM*,?,-4.2%,0.0%,16.4µM*
CCCNC(=O)c1cc2c(c(-c3cccc(-c4cc5ccccc5o4)c3)n1)[C@H](CCO)N(C(=O)NC(C)C)C2,nt,8.2µM*,nt,nt,1.8%,11.6µM*
CCn1ccnc1CN1CCCC(C(=O)c2cc(C)c(OC)c(C)c2)C1 (stereo unspecified),2.51µM*,?,?,11.2µM*,-8.0%,20.6µM*
Cc1cccc(N2C(=O)NC(=O)/C(=C\c3cc(C)n(-c4sc5c(c4C#N)CCCC5)c3C)C2=O)c1C,28.8%,?,?,4.2%,?,?
O=C(NC[C@H]1C[C@@H]2CCN1C[C@@H]2CN1CCCC1)c1ccccc1,nt,nt,nt,nt,11.3%[176 µM],nt
CCCCCC[C@H]1C(=O)O[C@H](C)[C@H](NC(=O)c2cccc(NC=O)c2O)C(=O)O[C@@H](C)[C@H]1OC(=O)CC(C)C,?,nt,nt,-94.3%[17 µM],nt,nt
